Screening results: PubChem, Sanford-Burnham Center for Chemical Genomics
CYP2C9 activ: increases human cytochrome P450 2C9 activity | recombinant CYP2C9, luciferin-H conversion, luminescence; active compounds read high; factor 1 = untreated enzyme, 0 = blocked | AID 1024 | 96,000 compounds, 1.4% hits | P11712 | activation factor at 5 µM;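 active = activation factor of 2 or more for CYP2C9 at a 5 µM dose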;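 note: 0 = sulfaphenazole-blocked wells and 1 = vehicle-only wells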
Target sequence (P11712 whole entry, looked up): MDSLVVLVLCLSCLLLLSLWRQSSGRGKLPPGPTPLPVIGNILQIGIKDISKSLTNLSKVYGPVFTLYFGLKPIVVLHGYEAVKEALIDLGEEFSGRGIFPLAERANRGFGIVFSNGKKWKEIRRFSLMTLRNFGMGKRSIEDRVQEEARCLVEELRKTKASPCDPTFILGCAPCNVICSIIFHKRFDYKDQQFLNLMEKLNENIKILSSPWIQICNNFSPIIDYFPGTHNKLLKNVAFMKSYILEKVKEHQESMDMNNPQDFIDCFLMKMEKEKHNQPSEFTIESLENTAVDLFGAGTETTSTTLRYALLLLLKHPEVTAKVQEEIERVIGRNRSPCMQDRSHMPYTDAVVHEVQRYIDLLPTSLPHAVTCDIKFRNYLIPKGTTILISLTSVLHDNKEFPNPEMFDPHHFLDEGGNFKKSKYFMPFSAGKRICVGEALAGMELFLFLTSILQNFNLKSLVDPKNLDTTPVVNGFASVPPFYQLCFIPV
CYP2C19 act: activators of human cytochrome P450 2C19. recombinant CYP2C19, luciferin-H EGE luminescence; active compounds read high; 0 = fully inhibited enzyme, 1 = untreated enzyme. activation factor at 5 µM. P33261. AID 1025. 96,000 tested, under 10 active;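 active = activation factor of at least 2 at 5 µM in the primary screen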;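 note: 0 = wells with 2.5 mM tranylcypromine and 1 = vehicle-only wells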
CYP2C19 inh: human CYP2C19 inhibition; inhibition, % at 5 µM; 96,000 compounds, 21% hits; CYP2C19 Supersomes, luciferin-H EGE luminescence, 30 min;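 active = CYP2C19 inhibition above a set limit at 5 µM in the primary screen, cut at about 50% in these data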;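 note: plate controls were negative control wells for no effect and 2.5 mM tranylcypromine positive control for full effect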
CYP2C9 inh: blocks human cytochrome P450 2C9; CYP2C9 Supersomes, luciferin-H conversion, luminescence; inhibition, % at 5 µM; 96,000 compounds, 20% hits;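 active = blocking of liver enzyme CYP2C9 beyond about 50% at 5 µM, limit read from the data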
CD11b adhes inh: inhibitors of human CD11b/CD18 binding to fibrinogen | 93,000 compounds, 0.54% hits | P05107+P11215 | inhibition, % at 10 µM | K562 CD11b/CD18 adhesion to fibrinogen, ATPlite luminescence; Mn2+ added to activate the integrin;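 active = primary inhibition of 50% or more at 10 µM, then 40% or more on retest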
CD11b adhes enh: CD11b/CD18-fibrinogen binding enhancement; activation, % at 10 µM; 93,000 compounds, 0.07% hits; P05107+P11215; K562 CD11b/CD18 adhesion to fibrinogen, ATPlite luminescence;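 active = 10 µM primary screen giving 50% or more activity, confirmed by 40% or more on retest at that dose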
Active calls of the source: *; nt = no result given. Sampled rows, rich in hits. Any-hit rate of the full collection: about 28%.

SMILES | CYP2C9 activ | CYP2C19 act | CYP2C19 inh | CYP2C9 inh | CD11b adhes inh | CD11b adhes enh
CC(=O)Nc1ccc(NC(=O)CSc2nnc(-c3ccccc3)n2Cc2ccc3c(c2)OCO3)cc1 | 0.7 | 0.8 | 25 | 30 | nt | nt
CC(C)n1c(N2CCN(C(=O)c3cccs3)CC2)nc2ccccc21 | 0.4 | 0.5 | 51* | 58* | -21 | -2
CCOC(=O)N1CCN(c2ncnc3c2oc2nc(C(C)C)c4c(c23)CCC4)CC1 | 0.4 | 0.1 | 86* | 65* | 9 | -2
Clc1ccc(NCc2nncn2-c2ccccc2)cc1 | 0.7 | 0 | 98* | 26 | -2 | -3
O=C(CSc1nnc2scc(-c3ccccc3)n12)NCc1ccc2c(c1)OCO2 | 0.9 | 0.3 | 68* | 12 | -3 | -1
Nn1c(SCC(=O)N2CCOCC2)nnc1-c1ccccc1Cl | 1 | 1.1 | -5 | 0 | nt | nt
CCN(C1CCCCC1)S(=O)(=O)c1ccc(S(=O)(=O)NCc2ccncc2)cc1 | 0 | 0.2 | 84* | 100* | nt | nt
COc1cc(C(=O)NCCOc2cc(C)cc(C)c2)c(Br)c(OC)c1OC | 1.1 | 0.1 | 86* | -8 | 7 | 1
Clc1ccc(SCc2cc(-c3ccc(Cl)cc3)on2)cc1 | 0.8 | 1 | 2 | 20 | 19 | -2
CCOc1cccc(-c2nn3c(-c4cc(C)[nH]n4)nnc3s2)c1 | 0.8 | 0.9 | 10 | 17 | 8 | 0
CC(C)C(=O)Nc1nnn(C)n1 | 1 | 1 | 0 | -1 | -3 | -4
COc1ccc2cc(C(=O)NCc3ccco3)c(=Nc3ccc(C(=O)O)cc3)oc2c1 | 0.7 | 0.9 | 6 | 30 | -9 | 0
Cc1ccc(S(=O)(=O)N[C@H](C(=O)N2CCC(C(=O)NCC(=O)O)CC2)C(C)C)cc1 | 0.8 | 0.9 | 9 | 23 | -5 | 11
CCCCN1CN(S(=O)(=O)c2cccs2)c2nc3ccccc3nc21 | 1 | 1 | 2 | -2 | 2 | -2
N#Cc1c(N)nc2c3c(sc(=N)c2c1N)NC(=O)CC3c1ccccc1 (stereo not drawn) | 0.9 | 0.3 | 73* | 12 | -44 | 13
CCN1C(=O)C2C(C1=O)N1C(c3cccs3)C3C(=O)N(CC)C(=O)C3N1C2c1cccs1 (stereo not drawn) | 1 | 1 | 1 | -2 | -17 | -1
COc1ccccc1CNC(=O)COC(=O)Cc1ccc(Cl)cc1 | nt | nt | nt | nt | 3 | 4
CCN(CC)c1nc(C)c(C(C)=O)cc1C#N | 0.8 | 0.5 | 54* | 17 | 1 | -4
COC(=O)c1cc(Br)c(=O)n(-c2ccccn2)c1 | 1 | 1 | -4 | -2 | -7 | 0
c1cncc(-c2nc(N3CCOCC3)c3ccccc3n2)c1 | 0.3 | 0.7 | 33 | 66* | 2 | 12
CC(C)NC(=O)Cn1c(SCC(=O)N2CCCc3ccccc32)nc2ccccc21 | 0.2 | 0.4 | 58* | 85* | -42 | -5
COC(=O)C(C)Oc1ccc(=O)[nH]n1 (stereo not drawn) | 1.1 | 1 | -3 | -7 | 1 | 2
CC(Sc1nnc(-c2ccc(Cl)cc2Cl)n1Cc1ccccc1)C(=O)Nc1nccs1 (stereo not drawn) | 0.5 | 0.6 | 43 | 54* | nt | nt
CCOc1ccccc1-n1c(SCC(=O)NC(C)CC)nnc1-c1ccoc1C (stereo not drawn) | 0.8 | 1 | -1 | 16 | 11 | 0
S=c1[nH]ncn1/N=C/c1cccc(Oc2ccccc2)c1 | 0.5 | 0.4 | 61* | 50 | 2 | 2
SMILES | CYP2C9 activ | CYP2C19 act | CYP2C19 inh | CYP2C9 inh | CD11b adhes inh | CD11b adhes enh
CCCc1ccc(-c2c(C)sc(N)c2C#N)cc1 | 0.3 | 0.7 | 31 | 68* | 7 | 0
Cc1cccc(N(Cc2cc3ccccc3[nH]c2=O)C(=O)c2ccco2)c1C | 1.1 | 1.2 | -21 | -10 | 19 | -2
COc1ccc(NC(=O)c2csc(Cc3ccccc3)n2)cc1 | 0.4 | 0.5 | 50* | 64* | 59 | -4
COC(=O)c1ccc(NC(=O)CCNS(=O)(=O)c2cccc3nonc23)cc1 | 0.7 | 0.3 | 72* | 26 | 5 | 0
O=c1[nH]cnc2c1C1(CCCC1)Cc1ccccc1-2 | 0.8 | 0.1 | 88* | 22 | nt | nt
CC(C)CCC1CC(CSC(=N)N)OC1=O (stereo not drawn) | 1.2 | 1 | 1 | -17 | 11 | -3
CCC(C)(C(=O)NC1CCCC1)N(C(=O)CC1NC(=O)NC1=O)c1ccc(C)cc1 (stereo not drawn) | 1.1 | 1 | 4 | -7 | 2 | -3
COc1ccc(OC)c(N(CC(=O)Nc2ccccc2C(=O)NCc2ccco2)S(C)(=O)=O)c1 | 0.1 | 0.1 | 90* | 91* | 8 | 0
CC(C(=O)OCc1nnc(-c2ccccc2)o1)N1C(=O)c2ccccc2C1=O (stereo not drawn) | 0.4 | 0.8 | 22 | 56* | 4 | 1
Cc1noc(C)c1COC(=O)c1ccc2c(c1)OCO2 | 0.6 | 0.6 | 36 | 36 | -15 | 10
COc1ccc(S(=O)(=O)N2CCN(CC(=O)Nc3ccc(C)c(F)c3)CC2)cc1 | 1.2 | 0.2 | 82* | -18 | 0 | 2
O=C(Nc1cccc2c1CCCC2)c1ccc(Br)o1 | 1.1 | 0.8 | 16 | -6 | 0 | 0
N#Cc1c(SCc2ccccc2)nc(N2CCOCC2)c2c1CCCC2 | 0.1 | 0.7 | 35 | 92* | 1 | 2
Cc1cc(N2CCN(c3ccccc3)CC2)nc(-n2nc(C)cc2C)n1 | 0.1 | 0.4 | 60* | 90* | -8 | 4
Cc1ccc(CSc2nnc(-c3ccco3)n2N)cc1 | 1.2 | 0.9 | 8 | -19 | -9 | -5
O=C(CSc1nnc(Cc2cccs2)n1-c1ccccc1)NCc1ccc2c(c1)OCO2 | 0.4 | 0.8 | 20 | 59* | -17 | -4
CCOC(=O)N1CCC(NC(=O)c2cc3ccccn3n2)CC1 | 0.9 | 0.9 | 6 | 10 | 5 | 3
CCCCOc1ccc(Cl)cc1CSc1n[nH]c(C)n1 | 0.4 | 0.2 | 85* | 64* | nt | nt
O=C(CCC(=O)NC1CC1)Nc1nnc(C2CCCCC2)s1 | 1.3 | 1.1 | -9 | -25 | 2 | -2
CCc1cc(C(=O)Cc2nc3ccccc3[nH]2)c(O)cc1O | 0.5 | 0.1 | 87* | 54* | 1 | -2
O=C(Nc1cnc2ccccc2c1)c1ccncc1 | 0.3 | 0.1 | 86* | 70* | 8 | -5
O=C(NC(NCCCN1CCOCC1)(C(F)(F)F)C(F)(F)F)C1CCCCC1 | 1 | 0.9 | 7 | 2 | -15 | 0
COC(=O)c1cn(NC(=O)c2ccc3c(c2)OCO3)c(=O)c2ccccc12 | 0.8 | 1 | 3 | 15 | -16 | -2
Cc1sc(NC(=O)c2ccco2)nc1-c1ccccc1 | 0.2 | 0.4 | 55* | 81* | 5 | 0
CC(NCc1ccc2c(c1)OCO2)C(=O)NC1CCCc2ccccc21 (stereo not drawn) | 0.9 | 0.5 | 50 | 7 | 4 | -2
CC(C)(C)OC(=O)NC(CCCCNC=O)C(=O)O (stereo not drawn) | 1 | 1 | -2 | -5 | 10 | -2
COC(=O)CSc1nnc(-c2ccoc2C)n1-c1ccc(OC)cc1 | 0.9 | 0.6 | 39 | 8 | -8 | 1
